Test system: Vero E6 infected with SARS-CoV-2
Assay: inhibition of SARS-CoV-2 cytopathic effect; higher = more antiviral protection, active = above 15
Conditions: 48 h

Measured: inhibition of SARS-CoV-2 cytopathic effect

Cn1c(=O)c2c(ncn2CC(=O)Nc2ccc(-c3ccccc3)nn2)n(C)c1=O
inactive: 1 nM 2.25% | 8.33 nM 0.06% | 100 nM 1.35% | 833.33 nM 4.8% | 10000 nM 7.55%

O=C(O)C[C@H](O)C[C@H](O)/C=C/c1c(C2CC2)nc2ccccc2c1-c1ccc(F)cc1 [pitavastatin]
inactive: 1 nM 1.96% | 8.33 nM 3.86% | 100 nM 3.12% | 833.33 nM 2.39% | 10000 nM 6.01%

CCOC(=O)Nc1ccc2c(c1)N(C(=O)CN(C)C)c1ccccc1CC2 [tiracizine]
inactive: 1 nM 3.29% | 8.33 nM -0.87% | 100 nM -0.27% | 833.33 nM 1.89% | 10000 nM 0.68%

OCCN1C[C@H](O)[C@@H](O)[C@H](O)[C@H]1CO [miglitol]
active: 100 nM 52.1%
inactive: 1 nM -4.01% | 8.33 nM -3.41% | 833.33 nM -3.71% | 10000 nM -4.78%

CC1(C)CNc2cc(NC(=O)c3cccnc3NCc3ccncc3)ccc21 [motesanib]
inactive: 1 nM -2.26% | 8.33 nM -1.53% | 100 nM -1.67% | 833.33 nM 1.7% | 10000 nM 1.82%

Cn1nnc2c(C(N)=O)ncn2c1=O [temozolomide]
inactive: 1 nM 0.73% | 8.33 nM -1.46% | 100 nM -0.92% | 833.33 nM -0.44% | 10000 nM -1.79%

CCc1nc2ccc(Cl)cn2c1C(=O)NCc1ccc(N2CCC(c3ccc(OC(F)(F)F)cc3)CC2)cc1
inactive: 1 nM 0.5% | 8.33 nM 1.98% | 100 nM -0.55% | 833.33 nM 0.62% | 10000 nM -1.65%

CCCCOc1cc(CC2CNC(=O)N2)ccc1OC (stereo not given)
inactive: 1 nM -0.73% | 8.33 nM 1.6% | 100 nM -3.01% | 833.33 nM -0.63% | 10000 nM -1.88%

COc1ccc(-c2csc(NC(=O)[C@H]3CCCCN3S(=O)(=O)c3ccc(C)cc3)n2)cc1
inactive: 1 nM 0.8% | 8.33 nM 2.33% | 100 nM 1.23% | 833.33 nM 2.63% | 10000 nM 1.27%

COc1ccc(C(=O)Nc2c(Cl)cncc2Cl)cc1OC1CCCC1 [piclamilast]
inactive: 1 nM -1.88% | 8.33 nM -0.22% | 100 nM 0.16% | 833.33 nM -2.24% | 10000 nM -0.91%

O=C(Nc1cccc2c(=O)cc(-c3nnn[nH]3)oc12)c1ccc(OCCCCc2ccccc2)cc1 [pranlukast]
inactive: 1 nM -0.09% | 8.33 nM 2.87% | 100 nM 0.47% | 833.33 nM -3.27% | 10000 nM 1.15%

CC1(C)C(=O)N(CCN2CCC(C(=O)c3ccc(F)cc3)CC2)c2ccccc21
inactive: 1 nM -2.5% | 8.33 nM 0.34% | 100 nM -1.18% | 833.33 nM -0.38% | 10000 nM 0.46%

CC(=O)C1=C(O)[C@@H]2[C@H]3c4c[nH]c5cccc(c45)C[C@H]3C(C)(C)N2C1=O [cyclopiazonic-acid]
inactive: 1 nM 0.48% | 8.33 nM 0.86% | 100 nM 2% | 833.33 nM -0.85% | 10000 nM 14.2%

CC(C)[C@](O)(c1ccc2cc(OC(F)F)c(OC(F)F)cc2c1)c1c[nH]nn1
inactive: 1 nM -0.91% | 8.33 nM 2.28% | 100 nM 2.85% | 833.33 nM 5.3% | 10000 nM 6.8%

CN(C)[C@@H]1C(O)=C(C(N)=O)C(=O)[C@@]2(O)C(O)=C3C(=O)c4c(O)ccc(Cl)c4[C@@H](O)[C@H]3C[C@@H]12 [demeclocycline]
inactive: 1 nM 1.68% | 8.33 nM 1.08% | 100 nM 0.96% | 833.33 nM 1.19% | 10000 nM 2.34%

Cc1cnc(NC(=O)Nc2cc(Br)c(C)cc2OC[C@@H]2CNCCO2)cn1
inactive: 1 nM 1.08% | 8.33 nM 0.44% | 100 nM 1.44% | 833.33 nM -2.34% | 10000 nM -10.4%

COc1ccc2nc3[nH]nc(C)c3c(NCCOCCO)c2c1
inactive: 1 nM -3.38% | 8.33 nM -2.01% | 100 nM -3.28% | 833.33 nM -0.23% | 10000 nM -2.9%

Cc1c(Cl)cccc1Nc1ccccc1C(=O)O [tolfenamic-acid]
inactive: 1 nM -1.57% | 8.33 nM -0.57% | 100 nM 1.25% | 833.33 nM 0.34% | 10000 nM -0.7%

Cc1cccc(C)c1NC(=O)CC12CCCN1CCC2 [pilsicainide]
inactive: 1 nM 0.34% | 8.33 nM 2.77% | 100 nM 4.31% | 833.33 nM 6.65% | 10000 nM -1.57%

CC(=O)Nc1ccc(C(=O)O)cc1 [acedoben]
inactive: 1 nM -1.13% | 8.33 nM 3.16% | 100 nM 1.58% | 833.33 nM 0.73% | 10000 nM 3.31%

CCN1CCC[C@H]1CNC(=O)c1c(O)c(Cl)cc(Cl)c1OC [raclopride]
inactive: 1 nM -5.41% | 8.33 nM -4.22% | 100 nM -1.29% | 833.33 nM -2.68% | 10000 nM -0.07%

c1ccc2c(c1)CCCc1cc(NCCN3CCOCC3)nnc1-2
inactive: 1 nM 0.07% | 8.33 nM 1.77% | 100 nM 1.8% | 833.33 nM 1.51% | 10000 nM 0.84%

COc1ccc(CCN(C)CCCC(C#N)(c2cc(OC)c(OC)c(OC)c2)C(C)C)cc1OC (stereo not given) [gallopamil]
inactive: 1 nM -0.29% | 8.33 nM 0.76% | 100 nM -0.41% | 833.33 nM 0.33% | 10000 nM -2.43%

C[C@@H](CN(C)C)CN1c2ccccc2Sc2ccccc21 (racemic) [alimemazine]
inactive: 1 nM -2.63% | 8.33 nM -3.15% | 100 nM -1.76% | 833.33 nM -0.79% | 10000 nM -0.47%

NCC(CC(=O)O)c1ccc(Cl)cc1 (stereo not given) [baclofen]
inactive: 1 nM -0.225% | 8.33 nM -1.56% | 100 nM -2.14% | 833.33 nM 0.04% | 10000 nM -0.06%

CS(=O)(=O)c1ccc(-c2cnc(NCc3ccco3)n3cnnc23)cc1
inactive: 1 nM 4.45% | 8.33 nM 2.39% | 100 nM 0.36% | 833.33 nM -0.76% | 10000 nM -0.13%

Cn1ccc2cc(NC(=O)Nc3cccnc3)ccc21
inactive: 1 nM -1.98% | 8.33 nM -2.46% | 100 nM 0.51% | 833.33 nM -1.88% | 10000 nM 1.94%

O=C(NCc1ccccc1)OCCO [buramate]
inactive: 1 nM -3.11% | 8.33 nM -3.15% | 100 nM -10.9% | 833.33 nM 1.79% | 10000 nM 0.54%

Clc1ccc(C(Cn2ccnc2)OCc2ccc(Sc3ccccc3)cc2)c(Cl)c1 (stereo not given) [fenticonazole]
inactive: 1 nM -3.37% | 8.33 nM 3.19% | 100 nM 0.76% | 833.33 nM 0.19% | 10000 nM 2.21%

C=CC1=C(C)c2cc3[nH]c(cc4nc(cc5[nH]c(cc1n2)c(C)c5CCC(=O)O)C(CCC(=O)O)=C4C)c(C)c3C=C [protoporphyrin-IX]
inactive: 1 nM -0.78% | 8.33 nM -0.99% | 100 nM -0.13% | 833.33 nM -0.31% | 10000 nM -4.69%

Cc1c(CC(C)(C)C(=O)O)n(Cc2ccc(Cl)cc2)c2ccc(F)cc12
inactive: 1 nM 3.46% | 8.33 nM 2.25% | 100 nM 4.56% | 833.33 nM 3.57% | 10000 nM 1.6%

NC(=O)c1ncn([C@@H]2O[C@H](CO)[C@@H](O)[C@H]2O)n1 [ribavirin]
inactive: 1 nM -5.15% | 8.33 nM -3.9% | 100 nM -6.04% | 833.33 nM -0.66% | 10000 nM 4.23%

O=c1cc[nH]c(=O)[nH]1 [uracil]
inactive: 1 nM -0.48% | 8.33 nM 2.2% | 100 nM 2.09% | 833.33 nM 1.66% | 10000 nM -2.12%

CCCCc1oc2ccc(NS(C)(=O)=O)cc2c1C(=O)c1ccc(OCCCN(CCCC)CCCC)cc1 [dronedarone]
inactive: 1 nM 3.27% | 8.33 nM 1.28% | 100 nM -0.45% | 833.33 nM 4.57%
active: 10000 nM 29.3%

O=C(O)c1ccc(N2N=C(Cc3ccccc3)/C(=C\c3ccc(-c4ccccc4F)o3)C2=O)cc1
inactive: 1 nM -0.59% | 8.33 nM 0.52% | 100 nM -1.43% | 833.33 nM 1.97% | 10000 nM -1.44%

CSc1cc2c(cc1C(F)(F)F)N(C(=O)Nc1cccnc1)CC2
inactive: 1 nM -0.31% | 8.33 nM -3.61% | 100 nM 1.56% | 833.33 nM 1.75% | 10000 nM 0.95%

C/C(=N\NC(=O)[C@@H]1C(=O)NC[C@H]1c1ccccc1)c1cccc(Br)c1
inactive: 1 nM -1.05% | 8.33 nM 1.12% | 100 nM 1.69% | 833.33 nM -2.01% | 10000 nM -2.3%

Cc1oc(-c2ccccc2)nc1CCOc1ccc(CC2SC(=O)NC2=O)c2sccc12 (stereo not given) [edaglitazone]
inactive: 1 nM 0.32% | 8.33 nM 0.98% | 100 nM 0.63% | 833.33 nM 1.32% | 10000 nM 2.31%

CCCn1c(=O)c2nc(-c3ccccc3)[nH]c2n(CCC)c1=O [1,3-dipropyl-8-phenylxanthine]
inactive: 1 nM -3.41% | 8.33 nM -2.62% | 100 nM -2.96% | 833.33 nM -3.56% | 10000 nM -1.61%

FCc1ccc(OCCOc2ccc(Cl)cc2Cl)c(Cl)n1
inactive: 1 nM 2.16% | 8.33 nM 2.42% | 100 nM 2.11% | 833.33 nM 1.12% | 10000 nM 1.65%

CCc1cnn2c(NCc3ccc[n+]([O-])c3)cc(N3CCCC[C@H]3CCO)nc12 [dinaciclib]
inactive: 1 nM 1.49% | 8.33 nM -1.48% | 100 nM -3.71% | 833.33 nM -9.46% | 10000 nM -8.75%

Source: the supplement of paper PMC13380429
